Measured values from PubChem BioAssay (EPA / NIEHS).
The source made the active and inactive calls. Rule for the calls: active = hit-call score of the fitted dose curve at least 0.9, where 1 is the maximum; inactive = score below 0.9.

Columns and labels:
[1] = ATG_PBREM_CIS: Attagene CIS-FACTORIAL HepG2 Assay for human Phenobarbital-responsive Enhancer Module (PBREM) (AID 2282955); conditions: HepG2 PBREM cis-reporter, Attagene multiplexed transcription; actives raise or lower the signal
Summary of the method: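 HepG2 cells transiently transfected with multiple cis-regulated reporter transcription units; endogenous factor activity at the PBREM element measured as reporter mRNA 24 h after dosing, via RT-PCR and capillary electrophoresis of fluorescent fragments; bidirectional fitting versus DMSO.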

[2] = molecular target: Paired box protein Pax-6 (Homo sapiens) (UniProt P26367); assay: ATG_Pax6_CIS: Attagene CIS-FACTORIAL HepG2 Assay for human Paired Box 6 (PAX6) (AID 2282956); conditions: HepG2 CIS-FACTORIAL PAX6 reporter transcription, RNA readout; actives raise or lower the signal
Summary of the method: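 After twenty-four hours of chemical exposure, transfected HepG2 cells are harvested for RNA. Cis-promoter reporter transcripts are amplified, fluorescently labelled and sized by capillary electrophoresis, with gain and loss of signal scored against DMSO.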

[3] = ATG_PXRE_CIS: Attagene CIS-FACTORIAL HepG2 Assay for human Pregnane X Receptor Element (PXRE) (AID 2282957); conditions: HepG2 Attagene CIS-FACTORIAL PXRE reporter, mRNA; actives raise or lower the signal
Summary of the method: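 Transfect HepG2 with MRTUs (cis promoter elements); dose chemical, incubate 24 h; isolate RNA, RT with oligo(dT), PCR, 6-FAM label, HpaI cut, CE. Gain/loss fit vs DMSO.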

[4] = ATG_PPRE_CIS: Attagene CIS-FACTORIAL HepG2 Assay for human Peroxisome Proliferator-activated Response Element (PPRE) (AID 2282958); conditions: HepG2 PPRE cis-element reporter, Attagene transcription factor profiling; actives raise or lower the signal
Summary of the method: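 HepG2 cells transiently transfected with multiplexed cis-element reporter units measure endogenous transcription factor activity. After 24 h compound exposure, reporter mRNA is quantified by RT-PCR, 6-FAM labeling, HpaI digestion and capillary electrophoresis; bidirectional fits are made against DMSO baseline.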

[5] = ATG_Sox_CIS: Attagene CIS-FACTORIAL HepG2 Assay for human SRY-box transcription factor (SOX) (AID 2282960); conditions: HepG2 Attagene cis-factorial SOX reporter, mRNA; actives raise or lower the signal
Summary of the method: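 HepG2 cells transiently transfected with cis-element-driven multiple reporter transcription units, dosed 24 h; reporter mRNA measured by RT-PCR, FAM labelling, HpaI digestion and capillary electrophoresis. Bidirectional fit versus DMSO baseline.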

[6] = molecular target: Transcription factor Sp1 (Homo sapiens) (UniProt P08047); assay: ATG_Sp1_CIS: Attagene CIS-FACTORIAL HepG2 Assay for human Specificity Protein 1 (Sp1) (AID 2282961); conditions: HepG2 Sp1 cis-reporter transcription, actives raise or lower the signal
Summary of the method: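 HepG2 cells transiently transfected with multiple reporter transcription units driven by cis-regulatory elements; Sp1-responsive reporter mRNA measured 24 h after dosing by RT-PCR and capillary electrophoresis fluorescence, fitted bidirectionally against DMSO baseline.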

[7] = ATG_SREBP_CIS: Attagene CIS-FACTORIAL HepG2 Assay for human Sterol Regulatory Element Binding (SREBP) (AID 2282962); conditions: HepG2 Attagene cis-factorial SREBP reporter, mRNA; actives raise or lower the signal
Summary of the method: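 Twenty-four hours after chemical dosing of transfected HepG2 cultures, reporter RNA was converted to cDNA, amplified, end-labelled with 6-FAM and resolved by capillary electrophoresis. Responses were fitted relative to DMSO.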

[8] = molecular target: Signal transducer and activator of transcription 3 (Homo sapiens) (UniProt P40763); assay: ATG_STAT3_CIS: Attagene CIS-FACTORIAL HepG2 Assay for human Signal Transducer and Activator of Transcription 3 (STAT3) (AID 2282963); conditions: HepG2, Attagene cis-factorial STAT3 reporter transcription; actives raise or lower the signal
Summary of the method: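 HepG2 cells transiently transfected with cis-element-driven multiple reporter transcription units; after 24 h chemical exposure, reporter mRNA measured by RT-PCR, 6-FAM primer-extension labelling, HpaI digestion and capillary electrophoresis. Bidirectional fitting versus DMSO baseline.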

[9] = ATG_TA_CIS: Attagene CIS-FACTORIAL HepG2 Assay for human TA Basal Promoter (AID 2282964); conditions: HepG2 Attagene CIS-factorial TA basal promoter reporter; actives raise or lower the signal
Summary of the method: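 HepG2 cells transiently transfected with multiple reporter units under cis promoter elements, reporting endogenous transcription factor activity; this endpoint tracks the TA basal promoter as background control. Reporter mRNA after 24 h dosing measured by RT-PCR/capillary electrophoresis; bidirectional fits versus DMSO.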

Measured: AC50

Chain of Signal transducer and activator of transcription 3 (Homo sapiens) (P40763 whole entry, looked up): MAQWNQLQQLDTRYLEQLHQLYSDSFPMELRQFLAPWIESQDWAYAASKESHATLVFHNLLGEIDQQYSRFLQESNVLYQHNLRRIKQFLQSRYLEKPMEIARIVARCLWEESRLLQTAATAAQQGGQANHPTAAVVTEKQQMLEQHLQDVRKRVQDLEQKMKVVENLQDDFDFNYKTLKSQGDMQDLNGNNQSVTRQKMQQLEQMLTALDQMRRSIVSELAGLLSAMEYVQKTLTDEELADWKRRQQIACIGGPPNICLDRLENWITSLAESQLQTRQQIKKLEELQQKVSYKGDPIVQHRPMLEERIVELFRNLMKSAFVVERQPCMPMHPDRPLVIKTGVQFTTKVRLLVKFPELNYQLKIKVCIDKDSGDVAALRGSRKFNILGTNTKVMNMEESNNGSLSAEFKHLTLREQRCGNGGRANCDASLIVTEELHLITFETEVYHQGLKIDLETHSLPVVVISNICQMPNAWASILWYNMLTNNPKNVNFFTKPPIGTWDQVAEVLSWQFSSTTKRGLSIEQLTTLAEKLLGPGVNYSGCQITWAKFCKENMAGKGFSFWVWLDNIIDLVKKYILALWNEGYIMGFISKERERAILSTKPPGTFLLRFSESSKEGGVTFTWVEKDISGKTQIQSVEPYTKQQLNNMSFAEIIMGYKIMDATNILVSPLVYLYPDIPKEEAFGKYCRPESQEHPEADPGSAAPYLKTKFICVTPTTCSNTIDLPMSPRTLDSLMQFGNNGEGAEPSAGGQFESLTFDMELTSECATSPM
Chain of Paired box protein Pax-6 (Homo sapiens) (P26367 whole entry, looked up): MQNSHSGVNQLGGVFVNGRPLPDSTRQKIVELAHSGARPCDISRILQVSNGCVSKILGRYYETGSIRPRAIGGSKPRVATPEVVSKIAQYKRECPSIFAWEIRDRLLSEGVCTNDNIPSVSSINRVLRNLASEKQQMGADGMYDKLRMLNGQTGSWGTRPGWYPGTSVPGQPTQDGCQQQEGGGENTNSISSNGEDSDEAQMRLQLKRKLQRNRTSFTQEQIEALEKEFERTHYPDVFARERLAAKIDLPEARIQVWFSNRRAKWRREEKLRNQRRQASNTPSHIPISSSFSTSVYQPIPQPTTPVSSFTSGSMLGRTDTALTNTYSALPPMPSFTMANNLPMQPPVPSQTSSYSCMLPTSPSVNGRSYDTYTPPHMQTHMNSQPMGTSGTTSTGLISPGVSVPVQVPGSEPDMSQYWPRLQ
Chain of Transcription factor Sp1 (Homo sapiens) (P08047 whole entry, looked up): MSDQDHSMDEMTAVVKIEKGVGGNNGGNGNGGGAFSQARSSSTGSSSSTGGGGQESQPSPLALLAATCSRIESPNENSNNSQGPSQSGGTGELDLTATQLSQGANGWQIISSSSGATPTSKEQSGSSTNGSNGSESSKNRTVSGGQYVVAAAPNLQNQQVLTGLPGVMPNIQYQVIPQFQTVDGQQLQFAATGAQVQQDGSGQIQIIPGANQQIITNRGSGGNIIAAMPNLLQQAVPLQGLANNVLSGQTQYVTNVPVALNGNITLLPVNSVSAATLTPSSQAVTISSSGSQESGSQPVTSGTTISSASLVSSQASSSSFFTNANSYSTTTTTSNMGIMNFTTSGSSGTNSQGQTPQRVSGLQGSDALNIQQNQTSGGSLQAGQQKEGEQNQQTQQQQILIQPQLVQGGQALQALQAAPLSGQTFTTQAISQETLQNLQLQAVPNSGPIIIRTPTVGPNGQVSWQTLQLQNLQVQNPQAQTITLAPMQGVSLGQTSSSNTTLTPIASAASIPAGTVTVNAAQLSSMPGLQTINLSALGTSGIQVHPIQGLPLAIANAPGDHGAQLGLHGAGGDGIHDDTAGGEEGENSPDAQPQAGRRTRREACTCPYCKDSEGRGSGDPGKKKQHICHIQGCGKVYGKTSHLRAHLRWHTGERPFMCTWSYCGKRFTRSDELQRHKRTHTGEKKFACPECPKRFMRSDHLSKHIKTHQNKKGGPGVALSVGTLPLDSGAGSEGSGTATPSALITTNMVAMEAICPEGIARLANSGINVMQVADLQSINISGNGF

CC1=CC2C3C=CC(C3)C2C1C (centres undefined)
active: [3] 1.59 µM
inactive: all other assays above

NC(=O)C(F)(F)C(F)(F)C(F)(F)F
inactive: all assays above

CCN(CC)c1ccc(C=O)c(O)c1
inactive: all assays above

O=C(c1ccccc1)c1ccc(O)cc1O
active: [3] 48.6 µM
not listed: [6]
inactive: all other assays above

OC(O)C(F)(F)C(F)(F)F
not listed: [6] | [8]
inactive: all other assays above

Cc1cnccn1
inactive: all assays above

C=C(C)C(=O)OCC(F)(F)C(F)(F)C(F)(F)C(F)F
inactive: all assays above

O=C(O)C(F)(F)C(F)(F)C(F)(F)OC(F)(C(F)(F)F)C(F)(F)F
active: [3] 39.8 µM | [4] 45.9 µM
not listed: [8]
inactive: all other assays above

C[Si](Cl)(Cl)CCC(F)(F)C(F)(F)C(F)(F)C(F)(F)C(F)(F)C(F)(F)F
not listed: [5] | [6] | [8]
inactive: all other assays above

CC(=O)CCC(C)C
active: [3] 52.9 µM
inactive: all other assays above

O=c1cccc[nH]1
not listed: [6]
inactive: all other assays above

CC(C)=CCCC(C)O (centres undefined)
not listed: [5] | [8]
inactive: all other assays above

Cc1ccc(S(=O)(=O)C(I)I)cc1
active: [2] 14.9 µM | [3] 8.89 µM | [4] 62.5 µM | [7] 4.34 µM | [8] 7.8 µM
inactive: [1] | [9]

O=C=NCc1cccc(CN=C=O)c1
not listed: [6]
inactive: all other assays above

O=C(c1ccccc1)c1ccc(Cl)cc1
active: [1] 47.2 µM | [3] 27.5 µM
not listed: [5]
inactive: all other assays above

CC(C)OC=O
not listed: [6] | [8]
inactive: all other assays above

O=S(=O)(OCC(F)(F)F)C(F)(F)C(F)(F)C(F)(F)C(F)(F)F
not listed: [5]
inactive: all other assays above

OCCCCC(F)(F)C(F)(F)C(F)(F)C(F)(F)F
inactive: all assays above

COc1ccccc1C=O
not listed: [6]
inactive: all other assays above

CCc1cc(Cc2cc(CC)c(N)c(CC)c2)cc(CC)c1N
active: [2] 33.4 µM | [3] 1.1 µM | [5] 29.3 µM | [7] 3.95 µM
inactive: [1] | [4] | [6] | [9]

NCC(F)(F)C(F)(F)C(F)(F)C(F)(F)C(F)(F)C(F)(F)C(F)(F)C(F)(F)F
not listed: [5]
inactive: all other assays above

NC(=O)C(F)(F)C(F)(F)C(F)(F)C(F)(F)C(F)(F)C(F)(F)C(F)(F)F
inactive: all assays above

C#CC(O)CCC (centres undefined)
not listed: [5] | [6]
inactive: all other assays above

NC(=O)C(F)(F)C(F)(F)C(F)(F)C(F)(F)C(N)=O
not listed: [6] | [8]
inactive: all other assays above

O=C1C=CC(=O)N1c1ccccc1
not listed: [8]
inactive: all other assays above

F[Si-2](F)(F)(F)(F)F
inactive: all assays above

COCCOCCC[Si](C)(O[Si](C)(C)C)O[Si](C)(C)C
inactive: [2] | [4] | [8] | [9]
active: [1] 8.38 µM | [3] 0.752 µM | [5] 8.52 µM | [6] 9.13 µM | [7] 6.62 µM

O=C1C=CC(=O)N1c1ccc(Cc2ccc(N3C(=O)C=CC3=O)cc2)cc1
active: [2] 33.4 µM | [3] 26.7 µM | [4] 57.2 µM | [6] 48.4 µM
not listed: [5]
inactive: all other assays above

O=C(O)CCC(F)(F)C(F)(F)C(F)(F)C(F)(F)C(F)(F)C(F)(F)C(F)(F)F
active: [4] 64.4 µM
not listed: [8]
inactive: all other assays above
